In PubChem BioAssay (NCATS):
Inconclusive results are not listed. The source made the active and inactive calls. Calls follow the shape of the dose curve; as a rule, active = well fitted cell-killing curve with a large enough effect; inconclusive = small, poorly fitted or top-dose-only effect; inactive = flat fitted curve, though single readings scatter.

Test: Cellular viability qHTS for adrenocortical cancer (ACC) cell line SW-13 (AID 1963989); also: nearly all actives have a fitted effect of over 65% in size;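 as to activity (max response): cells grown in serum-free medium with ITS supplement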
Conditions: SW-13 ACC cells viability, CellTiter-Glo, 48 h; activity (max response): hits give low values
Procedure, shortened: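 Viability was read as CellTiter-Glo luminescence after 48 h compound treatment (up to 46 uM final) of SW-13 cells grown serum-free; titration curves were fit with a four-parameter logistic model to give IC50 and efficacy.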
% is scaled to controls: 0 for no effect and ±100 for the full control effect; potency is read from the fitted curve at half-maximal effect.

For CN1CCN(c2ccc3nc(-c4c(N)c5c(F)cccc5[nH]c4=O)[nH]c3c2)CC1, which Potency is on record?
The Potency was 15.8 µM (active).

With C[C@H]1[C@H](C)CC[C@]2(C(=O)O)CC[C@]3(C)C(=CC[C@@H]4[C@@]5(C)CC[C@H](O)C(C)(C)[C@@H]5CC[C@]43C)[C@H]12 as the molecule, how does the activity (max response) read?
Its activity (max response) is -4.55% (inactive).

For CN1CCCN(C(=O)c2cccc(-c3ccc(/C=C4/C(=O)Nc5ccc(Cl)cc54)o3)c2)CC1, which Potency is on record?
The Potency was 25.1 µM (active).

With C[C@]12CCC3[C@@H](CC[C@H]4NC(=O)C=C[C@]34C)[C@@H]1CC[C@@H]2C(=O)Nc1cc(C(F)(F)F)ccc1C(F)(F)F (some centres undefined) as the molecule, how does the activity (max response) read?
Its activity (max response) is -0.361% (inactive).

Which Potency does the source give for O=C(c1ccc(F)c(F)c1Nc1ccc(I)cc1F)N1CC(O)([C@@H]2CCCCN2)C1 here?
Its Potency is 12.6 µM (active).

With CCS(=O)(=O)N1CCC([C@@H](C)n2c(C)c(C(=O)NCc3c(OC)cc(C)[nH]c3=O)c3ccccc32)CC1 as the molecule, how does the activity (max response) read?
Its activity (max response) is 8.68% (inactive).

For CCC[C@H](N[C@H]1CCc2cc(F)cc(F)c2C1)C(=O)Nc1cn(C(C)(C)CNCC(C)(C)C)cn1, which Potency is on record?
The Potency was 14.1 µM (active).

For CC(C)NC[C@@H](O)COc1ccc(CC(N)=O)cc1, which activity (max response) is on record?
The activity (max response) was 7.4% (inactive).

For CCC(CC)CC1(C(=O)Nc2ccccc2SC(=O)C(C)C)CCCCC1, which activity (max response) is on record?
The activity (max response) was 9.72% (inactive).

With CC(=O)c1ccc2c(c1)c1cc(C(C)=O)ccc1n2CCNC(C)C as the molecule, how does the Potency read?
The Potency was 1.58 µM (active).

Which activity (max response) does the source give for OC[C@@H](O)[C@@H](O)[C@H](O)[C@H](O)CO here?
Its activity (max response) is -5.63% (inactive).

For CCNCCc1ccc(CN(CC)c2cc(OC)ccc2[C@@H]2CCc3cc(O)ccc3C2)cc1, which Potency is on record?
The Potency was 6.31 µM (active).

For CCC(C)(CN(C)C)OC(=O)c1ccccc1 (centres undefined), which activity (max response) is on record?
The activity (max response) was -1.44% (inactive).

With CC(/C=C/[C@@H]1C[C@]1(C)c1ccc2c(c1)C(C)(C)CCC2(C)C)=C\C(=O)O as the molecule, how does the activity (max response) read?
The activity (max response) was -5.24% (inactive).

Which Potency does the source give for COc1ccc(N2C(=O)N(c3c(C)cccc3Cl)Cc3cnc(Nc4ccc(C5CCN(C)CC5)cc4OC)nc32)nc1 here?
Its Potency is 2.24 µM (active).

For Cc1ccc(C(=O)Nc2ccc(CN3CCN(C)CC3)c(C(F)(F)F)c2)cc1C#Cc1cnc2[nH]ncc2c1, which Potency is on record?
The Potency was 1.78 µM (active).

With CCN1C(=O)N2Cc3cc(OC)cc(OC)c3[C@@H](C)C=C2C12CCN(Cc1cc(C)cc(C)c1)CC2 as the molecule, how does the Potency read?
The Potency was 28.2 µM (active).

Which activity (max response) does the source give for O=C(Nc1cc(Oc2cc(F)c(NC(=O)C3(C(=O)Nc4ccc(F)cc4)CC3)cc2F)ccn1)C1CC1 here?
The activity (max response) was -9.83% (inactive).

Which activity (max response) does the source give for CC(C)Oc1ccc(-c2nn([C@@H](C)c3oc4ccc(F)cc4c(=O)c3-c3cccc(F)c3)c3ncnc(N)c23)cc1F here?
Its activity (max response) is 7.73% (inactive).

Which activity (max response) does the source give for CC(=O)O[C@H]1CC[C@@]2(C)C(=CC[C@@H]3[C@@H]2CC[C@]2(C)C(C(C)=O)=CC[C@@H]32)C1 here?
Its activity (max response) is 8.77% (inactive).

For CC(C)Cc1ccc([C@@H](C)C(=O)NS(C)(=O)=O)cc1, which activity (max response) is on record?
The activity (max response) was 5.6% (inactive).

With Cc1cc(C(C#N)c2ccc(Cl)cc2)c(Cl)cc1NC(=O)c1cc(I)cc(I)c1O (centres undefined) as the molecule, how does the Potency read?
Its Potency is 4.11 µM (active).

Which activity (max response) does the source give for Cc1c(N(C)C)c(=O)n(-c2ccccc2)n1C here?
The activity (max response) was 10.1% (inactive).

Which activity (max response) does the source give for CC(C)N(CCC(=O)c1ccc2ccccc2c1)Cc1ccccc1 here?
The activity (max response) was -18.6% (inactive).

With CN=C(NC#N)NCCSCc1csc(N=C(N)N)n1 as the molecule, how does the activity (max response) read?
The activity (max response) was 7.67% (inactive).

Which activity (max response) does the source give for CCCCOC(=O)c1ccc(O)cc1 here?
The activity (max response) was -18.3% (inactive).

Which activity (max response) does the source give for C[C@@H](O)[C@@H](C)Oc1nc(Nc2ccc(S(=N)(=O)C3CC3)cc2)ncc1C(F)(F)F (some centres undefined) here?
The activity (max response) was 4.29% (inactive).

Which Potency does the source give for COc1cc2c(Oc3ccc4[nH]c(C)cc4c3F)ccnc2cc1OCC1(N)CC1 here?
Its Potency is 11.2 µM (active).

With NC(=O)c1nc(F)c[nH]c1=O as the molecule, how does the activity (max response) read?
Its activity (max response) is 0.237% (inactive).

For CC(=O)OC[C@H]1O[C@@](COC(C)=O)(O[C@H]2O[C@H](COC(C)=O)[C@@H](OC(C)=O)[C@H](OC(C)=O)[C@H]2OC(C)=O)[C@@H](OC(C)=O)[C@@H]1OC(C)=O, which activity (max response) is on record?
Its activity (max response) is 1.89% (inactive).

Which activity (max response) does the source give for Cc1c(F)ccc(C(=O)Nc2cc([N+](=O)[O-])ccc2N2CCN(C)CC2)c1Cl here?
Its activity (max response) is -19.1% (inactive).

For Cc1onc(-c2c(Cl)cccc2Cl)c1C(=O)N[C@@H]1C(=O)N2[C@@H]1SC(C)(C)[C@@H]2C(=O)O, which activity (max response) is on record?
Its activity (max response) is 1.28% (inactive).

Which Potency does the source give for COc1ccc(-c2cc(C(O)C3CCCCN3)c3ccccc3n2)cc1 (centres undefined) here?
The Potency was 28.2 µM (active).

With N#Cc1cc2cc(CN3CCC(Nc4ncnc5sc(CC(F)(F)F)cc45)CC3)c(O)cc2n1Cc1cn[nH]c1 as the molecule, how does the Potency read?
Its Potency is 14.1 µM (active).
